High-throughput results from PubChem BioAssay.
PLK1 PBD block: PLK1 (human) polo-box domain binding inhibition; Plk1 PBD binding of FITC phosphopeptide, fluorescence polarization; Potency, µM, for the others: max response, negative = inhibition, actives largely listed as inhibitors; 2.8% of 360,000 active; note: potency is the fitted concentration of half-maximal effect; series mostly up to about 57 µM; nearly all actives have a fitted effect of over 65% in size
WRN helicase inh: WRN helicase (human) inhibition. 0.46% of 360,000 active. Q14191. Potency, µM (titrated, usually from 114 µM), without a hit: top-dose activity change, negative = inhibition, usual class: inhibitors. WRN helicase unwinding, fluorescent forked duplex, kinetic; note: potency is the fitted concentration of half-maximal effect; nearly all actives have a fitted effect of over 55% in size
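Kinetic red-fluorescence monitoring (525/598 nm) tracks WRN helicase activity after 100 nM fluorophore-quencher forked duplex and 2 mM ATP are added to 20 nM enzyme pretreated 15 min at room temperature with compound.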
USP2a inh: inhibitors of human ubiquitin-specific protease USP2a | O75604 | USP2 core, Ub-CHOP2 coupled fluorogenic reporter, 485/531 | Potency, µM (highest dose often 38.3 µM), for the others: at the highest dose activity change, negative = inhibition, hits mostly inhibitors | 0.01% of 330,000 active | AID 463254;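 note: potency is the fitted concentration of half-maximal effect; plate controls were DMSO wells for no effect and full inhibition by NEM control for full effect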
Target sequence (O75604 whole entry, looked up): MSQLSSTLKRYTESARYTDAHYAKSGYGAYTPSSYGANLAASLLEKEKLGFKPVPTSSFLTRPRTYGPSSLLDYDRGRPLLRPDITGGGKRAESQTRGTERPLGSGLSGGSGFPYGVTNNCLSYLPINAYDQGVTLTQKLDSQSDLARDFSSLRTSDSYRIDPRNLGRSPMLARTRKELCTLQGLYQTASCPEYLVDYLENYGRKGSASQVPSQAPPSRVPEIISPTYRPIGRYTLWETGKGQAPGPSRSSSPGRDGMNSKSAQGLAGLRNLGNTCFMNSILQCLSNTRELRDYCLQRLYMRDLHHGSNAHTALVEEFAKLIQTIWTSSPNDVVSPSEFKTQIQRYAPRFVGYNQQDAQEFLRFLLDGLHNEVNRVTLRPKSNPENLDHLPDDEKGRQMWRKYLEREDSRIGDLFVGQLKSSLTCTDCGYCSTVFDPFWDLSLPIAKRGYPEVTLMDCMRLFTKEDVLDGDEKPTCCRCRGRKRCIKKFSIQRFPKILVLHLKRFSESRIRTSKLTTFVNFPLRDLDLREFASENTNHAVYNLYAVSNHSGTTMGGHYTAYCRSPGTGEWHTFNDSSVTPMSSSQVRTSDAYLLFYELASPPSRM
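Deubiquitinase activity read as fluorescence (485/531 nm) after Ub-CHOP2 cleavage activates the enterokinase reporter on its substrate; USP2 core 10nM, Ub-CHOP2 and substrate 25nM each, 30min compound preincubation then 60min RT; data normalized to NEM, curves fitted.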
USP1 inh: blocks the human USP1/UAF1 deubiquitinase complex; recombinant USP1/UAF1, Ub-Rhodamine cleavage fluorescence; Potency, µM (series often up to 57.1 µM), for inactives: top-dose activity change, negative = inhibition, actives largely listed as inhibitors; 0.23% of 390,000 active; note: potency is the fitted concentration of half-maximal effect; nearly all actives have a fitted effect of over 60% in size
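1 nM enzyme complex + cpd, 15 min RT; start with Ub-Rho 150nM final; kinetic fluorescence ex 480/em 540, 6 reads q60 s. Buffer 50mM HEPES pH 7.8, 0.5mM EDTA, 0.1 mg/ml BSA, 1mM TCEP, 0.01% Tween-20.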
PI5P4K alpha inh: PI5P4K alpha (human) kinase inhibition; P48426; PI5P4Kalpha enzyme, ADP-Glo luminescence, 60 min; stronger effect = lower value; max response, %; 1.2% of 330,000 active; AID 652105; active = max response of -50% or lower; inconclusive = between -30% and -50%; inactive = -30% or higher; note: value at the top dose of about 77 µM
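Human PI5P4Kalpha with substrate in 0.038 M HEPES pH 7.4, 0.28 mM EGTA, 0.1% CHAPS, 5% DMSO; reaction started with 5 microM ATP (final), 60 min at room temperature. ADP formed read by ADP-Glo luminescence.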
Numbers without * were called inactive; [ ] = remark or other dose. Rows were chosen to be rich in hits. Some 3.3% of all compounds tested hit in one or more screens of this group. Unless noted, calls come from the whole dose curve; as a rule, active = well fitted curve in the direction sought with a large enough effect; inconclusive = small, poorly fitted or top-dose-only effect, or another doubt; inactive = no such curve, though single readings can be large; an effect the other way counts as inactive or inconclusive. Unless noted, % is set by controls: 0 for no effect and ±100 for the full control effect.

`Cc1ccc(NCc2nnc(SCC(N)=O)n2CC2CCCO2)c(C)c1` (centres undefined) gave PLK1 PBD block 29.9µM*, WRN helicase inh -6.4%, USP2a inh -2.5%, USP1 inh -1.0% and PI5P4K alpha inh 8.3.
`Cc1cc(C)n(-c2nc3c(c(=O)[nH]c(=O)n3C)n2CCc2ccccc2)n1` gave PLK1 PBD block 29.9µM*, WRN helicase inh -1.0%, USP2a inh 3.1%, USP1 inh 1.7% and PI5P4K alpha inh 2.9.
`N#CC(=Cc1ccc(O)cc1)C(N)=C(C#N)C#N` gave PLK1 PBD block 8.5%, WRN helicase inh 0.3%, USP2a inh 2.5%, USP1 inh -34.5% and PI5P4K alpha inh -69.5*.
`CCCCOC(=O)C(C)Nc1n[nH]c(=S)[nH]c1=O` (centres undefined) gave PLK1 PBD block 26.7µM*, WRN helicase inh 6.9%, USP2a inh 2.3% and USP1 inh -7.0%.
For O=c1c2c(-c3cccs3)csc2ncn1-c1ccc(Br)cc1 the results were PLK1 PBD block -6.7%, WRN helicase inh 0.6%, USP2a inh -0.2%, USP1 inh -1.6% and PI5P4K alpha inh 15.6.
For CCOc1ccc(N2CC(C(=O)NCc3cccc(C)c3)CC2=O)cc1 (centres undefined) the results were PLK1 PBD block 5.97µM*, WRN helicase inh 0.5%, USP2a inh -0.9%, USP1 inh -2.7% and PI5P4K alpha inh -11.4.
COCCn1c(NC(=S)NC(=O)C2CC2)cc(=O)[nH]c1=O was read as PLK1 PBD block inconclusive, WRN helicase inh inconclusive, USP2a inh 0.6%, USP1 inh -17.6% and PI5P4K alpha inh -60.2*.
CC1Cc2ccccc2N1Cc1cc(=O)n2ccsc2n1 (centres undefined) was read as PLK1 PBD block 23.8µM*, WRN helicase inh 4.7%, USP2a inh 3.0%, USP1 inh -17.7% and PI5P4K alpha inh inconclusive.
Screening O=c1[nH]c(/C=C/c2ccccc2F)nc2ccccc12 returned PLK1 PBD block 0.1%, WRN helicase inh 7.7%, USP2a inh 0.5%, USP1 inh -24.9% and PI5P4K alpha inh 2.4.
`C/C(=N\NC(=O)c1cc(O)ccc1O)c1cccc(NC(=O)c2cccc(Cl)c2)c1` gave PLK1 PBD block -18.8%, WRN helicase inh -20.1%[11.6 µM], USP2a inh -0.7%, USP1 inh -25.4% and PI5P4K alpha inh inconclusive.
CCOc1cccc2sc(NC(=O)c3ccc(S(=O)(=O)N4CCCCC4C)cc3)nc12 (centres undefined) was read as USP1 inh -9.3%.
`Cc1ccc(C(C)(C)NC(=O)C2CCC(=O)N(CC3CCCCC3)C2)cc1` (centres undefined) gave PLK1 PBD block 26.7µM*, WRN helicase inh -4.8%, USP2a inh 1.1%, USP1 inh -6.1% and PI5P4K alpha inh 0.4.
CC1CCN(C(=O)C2COc3ccccc3C2)CC1 (centres undefined) was read as USP1 inh -18.7%.
For CC(C)C(=O)Nc1cc(S(=O)(=O)N2CCOCC2)ccc1N1CCCCC1 the results were PLK1 PBD block 23.8µM*, WRN helicase inh 2.6%, USP2a inh 0.1%, USP1 inh -0.1% and PI5P4K alpha inh -2.4.
For COC(=O)c1ccccc1NC(=O)c1sc(N)nc1C the results were PLK1 PBD block 1.0%, WRN helicase inh -17.2%, USP2a inh -0.2%, USP1 inh -6.3% and PI5P4K alpha inh 0.8.
`Cc1c(CNC(C)CCc2ccccc2)c(C(=O)O)c(C)n1Cc1ccc(F)cc1` (centres undefined) gave USP1 inh 0.9%.
`COc1ccc(CCNC(=O)Cc2c(C)c3c(cc(C)c4c(C)coc43)oc2=O)cc1OC` gave USP1 inh -6.0%.
CC1Cc2ccccc2N1C(=O)CCS(=O)(=O)c1ccc2c(c1)NC(=O)CS2 (centres undefined) was read as PLK1 PBD block 18.9µM*, WRN helicase inh 11.9%, USP2a inh 4.9%, USP1 inh -25.5% and PI5P4K alpha inh -21.5.
Oc1ccccc1C(=S)N1CCCCC1 was read as PLK1 PBD block 26.7µM*, WRN helicase inh 6.3%, USP2a inh -0.3%, USP1 inh -13.2% and PI5P4K alpha inh -13.7.
CCCCSc1n[nH]c(=S)c2nc[nH]c12 was read as PLK1 PBD block inconclusive, WRN helicase inh -6.1%, USP1 inh 2.7% and PI5P4K alpha inh -62.6*.
Cc1cc(Nc2cccc(C(F)(F)F)c2)nc2ccc(NC(=O)c3cccnc3)cc12 was read as USP1 inh -24.8%.
CCCC(=O)N1CCN(C2=NS(=O)(=O)c3ccccc32)CC1 was read as PLK1 PBD block -2.6%, WRN helicase inh 11.1%, USP2a inh 0.1% and USP1 inh -13.3%.
For Cc1ccc(C(=O)/C=C/c2ccccc2[N+](=O)[O-])cc1 the results were PLK1 PBD block 26.7µM*, WRN helicase inh -8.5%, USP2a inh 0.1%, USP1 inh -5.8% and PI5P4K alpha inh 2.4.
Screening O=C(COC(=O)Cc1ccc(-c2ccccc2)cc1)NCc1ccccc1 returned PLK1 PBD block 26.7µM*, WRN helicase inh 1.7%, USP2a inh -1.3%, USP1 inh -18.7% and PI5P4K alpha inh -17.6.
`O=C(NCC1CCN(Cc2cccc(F)c2)CC1)c1cc2ccc3cccnc3c2[nH]1` gave USP1 inh -18.2%.
Screening COc1ccc(OC)c(NC(=O)C2Cc3ccccc3CN2S(=O)(=O)c2ccc(F)cc2)c1 (centres undefined) returned USP1 inh 8.5%.
For Cc1sc2ncn(-n3c(C)ccc3C)c(=O)c2c1C the results were PLK1 PBD block -5.4%, WRN helicase inh -6.3%, USP2a inh 0.9%, USP1 inh -20.0% and PI5P4K alpha inh 4.9.
`Cc1cc(C)c2nc(NNC(=O)c3cc(=O)c4ccccc4o3)sc2c1` gave PLK1 PBD block -26.2%, WRN helicase inh 5.5%, USP2a inh 2.9%, USP1 inh 28.2µM* and PI5P4K alpha inh inconclusive.
Screening CCCCCCSc1nnc2[nH]c(=O)cc(N)n12 returned PLK1 PBD block -18.7%, WRN helicase inh -4.4%, USP2a inh 3.2%, USP1 inh -15.9% and PI5P4K alpha inh -13.4.
CCOC(=O)c1c(/N=C/c2cccc([N+](=O)[O-])c2O)sc(C)c1C was read as PLK1 PBD block inconclusive, WRN helicase inh -23.8%, USP2a inh 0.8%, USP1 inh -8.4% and PI5P4K alpha inh -68.6*.
`CCOC(=O)/C(C#N)=C1/C(=O)N(Cc2ccccc2)c2ccccc21` gave PLK1 PBD block 3.77µM*, WRN helicase inh -23.8%, USP2a inh 1.9%, USP1 inh -23.4% and PI5P4K alpha inh -16.4.
`COc1ccc(-n2c(N)c(C(=O)NCc3cccnc3)sc2=S)cc1` gave PLK1 PBD block 0.1%, WRN helicase inh -4.2%, USP2a inh 0.3% and USP1 inh -16.2%.
`O=C(Cn1c(=O)oc2cc(S(=O)(=O)NCc3ccccc3)ccc21)N(CCO)Cc1ccccc1` gave USP1 inh -25.9%.
